# Test results from PubChem BioAssay (NCATS).
# Unmarked numbers belong to inactive results. Records with an inconclusive call do not appear. A call without a number means that no potency is given here. Activity calls are given as the source filed them. The call rests on the fitted dose curve; in most records, active means well fitted curve in the direction sought with a large enough effect; inconclusive means small, poorly fitted or top-dose-only effect, or another doubt; inactive means no such curve, though single readings can be large; an effect the other way counts as inactive or inconclusive.
# Key:
# [1] = qHTS to identify inhibitors of the type 1 interferon - major histocompatibility complex class I in skeletal muscle: primary screen against the NCATS Mechanism Interrogation Plate v5.0 (MIPE) Libary (AID 1347411); settings: iHSKM cells + IFN-b, HiBiT-tagged MHC-I luminescence, 24 h; series mostly up to 45.8 µM; further: nearly all actives have a fitted effect of over 65% in size; further: potency means the concentration at half of the fitted maximal effect
# Summary of the method: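 Luminescence from HiBiT-tagged endogenous HLA-B*08:01 served as the MHC class I read-out. CRISPR-engineered C25cl48 human myoblasts received 4.0 ng/ml IFN-beta plus compound for 24 hrs, with an 11-point, 1:3 series topping at 46 uM final.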
# [2] = target: Calcium and integrin-binding protein 1 (Homo sapiens) (UniProt Q99828); assay: Primary qHTS for Identification of Calcium Integrin Binding Protein 1 (CIB1) Competitor (AID 1508620); settings: CIB1-GST / FITC-alphaIIb peptide fluorescence polarization; series mostly up to 57.7 µM;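 further: GST tagged CIB1 binding a fluorescein labelled alphaIIb integrin peptide tracer; top concentration of the series differs between compounds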
# Sequence of Calcium and integrin-binding protein 1 (Homo sapiens) (Q99828 whole entry, looked up): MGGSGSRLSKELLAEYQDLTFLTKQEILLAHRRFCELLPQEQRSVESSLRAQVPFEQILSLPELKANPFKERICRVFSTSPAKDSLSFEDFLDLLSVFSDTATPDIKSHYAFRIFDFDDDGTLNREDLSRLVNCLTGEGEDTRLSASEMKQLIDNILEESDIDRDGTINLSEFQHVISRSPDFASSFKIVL
# Summary of the method: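 Fluorescence polarization competition: GST-tagged CIB1 (1 uM final) preincubated with compound 15 min at room temperature, then FITC-labelled alphaIIb peptide (100 nM final) added. After 15 min at room temperature, polarization read at Ex 480/Em 540.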
# [3] = target: Protein phosphatase 1D (Homo sapiens) (UniProt O15297); assay: RapidFire Mass Spectrometry qHTS Assay for Modulators of WT P53-Induced Phosphatase 1 (WIP1) (AID 1347424); settings: WIP1 dephosphorylation of phosphopeptide, RapidFire MS; series mostly up to 63 µM;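 further: amount of dephosphorylated VEPPL-S-QETFS peptide product formed by WIP1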
# Sequence of Protein phosphatase 1D (Homo sapiens) (O15297 whole entry, looked up): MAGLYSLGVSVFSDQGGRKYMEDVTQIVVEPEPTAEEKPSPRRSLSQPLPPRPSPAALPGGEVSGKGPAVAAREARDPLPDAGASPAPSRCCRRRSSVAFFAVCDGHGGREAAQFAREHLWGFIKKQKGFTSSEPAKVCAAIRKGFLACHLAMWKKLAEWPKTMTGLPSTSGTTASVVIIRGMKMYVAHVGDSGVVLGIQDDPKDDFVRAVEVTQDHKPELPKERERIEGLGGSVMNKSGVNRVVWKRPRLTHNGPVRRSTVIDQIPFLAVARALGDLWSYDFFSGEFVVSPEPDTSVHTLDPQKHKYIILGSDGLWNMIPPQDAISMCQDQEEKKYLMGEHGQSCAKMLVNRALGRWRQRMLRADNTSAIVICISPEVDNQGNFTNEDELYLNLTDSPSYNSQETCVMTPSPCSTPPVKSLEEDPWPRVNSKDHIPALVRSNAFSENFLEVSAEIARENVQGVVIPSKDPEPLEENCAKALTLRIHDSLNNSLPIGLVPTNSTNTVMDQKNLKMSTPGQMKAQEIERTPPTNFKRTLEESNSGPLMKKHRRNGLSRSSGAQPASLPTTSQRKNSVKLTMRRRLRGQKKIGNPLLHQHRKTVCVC
# Summary of the method: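 10 nM WIP1 preincubated with compounds 1 hr at room temperature in pH 7.5 Tris buffer with 30 mM MgCl2, 1 mM TCEP; 2 uM VEPPL-pS-QETFS phosphopeptide for 5 min, formic acid quench; dephosphorylated product quantified by RapidFire MS against labelled standard.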
# [4] = target: Protein phosphatase 1D (Homo sapiens) (UniProt O15297); assay: Rhodamine-PBP qHTS Assay for Modulators of WT P53-Induced Phosphatase 1 (WIP1) (AID 1347425); settings: recombinant WIP1, Rhodamine-PBP phosphate fluorescence, real-time; series mostly up to 57.5 µM
# Summary of the method: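 The read-out is the change in Rhodamine-PBP fluorescence (f1 - f0, ex 525/em 598 nm) as Pi is released, read each minute for 11 min. Final reaction: 5 nM WIP1, 10 uM phosphopeptide VEPPL-pS-QETFS, 10 uM Rh-PBP, 50 mM Tris-HCl pH 7.5, 30 mM MgCl2. Compound was preincubated with enzyme for 1 hour at room temperature.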
# [5] = Validation qHTS assay for inhibitors of Activation Induced Cytidine Deaminase (AID): UDG Counterscreen signal (AID 1347427); settings: biochemical UDG counterscreen, fluorescence signal; series mostly up to 115 µM
# Summary of the method: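 Counterscreen read of UDG activity (2 U/mL, 4/3x) in the FRET deamination format with AID (1 uM, 4/3x), DJC20/DJC23 substrates (250 nM, 4x), 4 h at room temperature. NaOH stop, fluorescence at 560 ex/665 em.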
# [6] = target: Single-stranded DNA cytosine deaminase (Homo sapiens) (UniProt Q9GZX7); assay: Validation qHTS assay for inhibitors of Activation Induced Cytidine Deaminase (AID): AID signal (AID 1347429); settings: Recombinant AID, FRET ssDNA deamination with UDG, fluorescence; series mostly up to 115 µM
# Sequence of Single-stranded DNA cytosine deaminase (Homo sapiens) (Q9GZX7 whole entry, looked up): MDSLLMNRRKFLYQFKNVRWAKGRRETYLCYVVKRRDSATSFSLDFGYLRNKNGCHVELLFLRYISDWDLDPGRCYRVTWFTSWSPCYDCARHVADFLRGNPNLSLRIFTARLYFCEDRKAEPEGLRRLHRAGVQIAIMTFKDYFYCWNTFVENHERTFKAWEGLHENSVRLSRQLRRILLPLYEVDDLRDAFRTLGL
# Summary of the method: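 Fluorescence at 540 nm excitation and 590 nm emission reports ssDNA cytosine deamination by AID, with UDG in the same well. Compound-treated reactions ran 4 hr at room temperature with DJC20/DJC23 substrate, followed by 30 min NaOH treatment.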
# [7] = Primary qHTS for inhibitors of La Crosse Virus (LACV) - induced cell death in SH-SY5Y cells (AID 1508616); settings: SH-SY5Y LACV cytopathicity rescue, ATP luminescence, 6 d; series mostly up to 4.29 µM;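 further: top concentration of the series differs between compounds; higher means more rescue of cells from virus-induced death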
# Summary of the method: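 Protection against LACV-induced cell death is scored in SH-SY5Y cells exposed to compounds and virus (0.01 MOI) for 6 days. Data normalized to virus-infected DMSO wells and virus-free DMSO wells.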
# [8] = target: Calcium and integrin-binding protein 1 (Homo sapiens) (UniProt Q99828); assay: Validation qHTS for Identification of Calcium Integrin Binding protein 1 (CIB1) Competitor (AID 1508618); settings: CIB1-GST / FITC-alphaIIb peptide fluorescence polarization; series mostly up to 114 µM
# Summary of the method: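 CIB1-GST (1 uM final) incubated 15 min at room temperature with compounds (up to 114 uM), then FITC-labelled alphaIIb peptide (100 nM) added. FP read (Ex 480/Em 540) after 15 min, pH 7.4 buffer containing 5 mM CaCl2.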
compound,measurement,setting,value
CC(C)C(C)C=CC(C)C1CCC2C3=CC=C4CC(O)CCC4(C)C3CCC21C (stereo unspecified),Potency,[1],inactive
same,Potency,[2],inactive
COc1cc(N2CCC(N3CCN(C)CC3)CC2)ccc1Nc1ncnc(Nc2ccccc2S(=O)(=O)C(C)C)n1,Potency,[1],4.15 µM (active)
same,Potency,[2],inactive
C[C@H](NC(=O)C(=O)Nc1ccccc1C(C)(C)C)C(=O)N[C@@H](CC(=O)O)C(=O)COc1c(F)c(F)cc(F)c1F,Potency,[1],13.1 µM (active)
same,Potency,[2],inactive
NS(=O)(=O)c1cccc2c1C(=O)c1cccc(O)c1C2=O,Potency,[1],0.415 µM (active)
same,Potency,[2],inactive
CC1(C)CCC(CN2CCN(c3ccc(C(=O)NS(=O)(=O)c4ccc(NCC5CCOCC5)c([N+](=O)[O-])c4)c(Oc4cnc5[nH]ccc5c4)c3)CC2)=C(c2ccc(Cl)cc2)C1,Potency,[1],inactive
same,Potency,[2],inactive
C[C@]12CC[C@@H]3c4ccc(O)cc4C[C@@H](CCCCCCCCCS(=O)CCCC(F)(F)C(F)(F)F)[C@H]3[C@H]1CC[C@H]2O (stereo partly specified),Potency,[1],inactive
same,Potency,[2],inactive
CCCCCCCCCCCC1=C(O)C(=O)C=C(O)C1=O,Potency,[1],inactive
same,Potency,[2],inactive
O=C(Nc1c(Cl)cncc1Cl)c1ccc(OC(F)F)c(OCC2CC2)c1,Potency,[1],inactive
same,Potency,[2],inactive
N#Cc1ccc(NC(=O)Nc2ccccc2Br)c2n[nH]nc12,Potency,[1],inactive
same,Potency,[2],inactive
O=C(Nc1ccccc1-c1cn2c(CN3CCNCC3)csc2n1)c1cnc2ccccc2n1,Potency,[1],14.7 µM (active)
same,Potency,[2],inactive
COc1ccc(-n2c(C)c([N+](=O)[O-])c3ccc(O)cc32)cc1,Potency,[1],inactive
same,Potency,[2],inactive
O=c1cc(-c2cccc3c2Sc2ccccc2S3)oc(N2CCOCC2)c1,Potency,[1],inactive
same,Potency,[2],inactive
COc1cc(NC(=O)c2ccc(-c3ccc(Cl)cc3)o2)cc(OC)c1,Potency,[1],inactive
same,Potency,[2],inactive
COc1cccc2c1CCCC2CCCN1CCN(C2CCCCC2)CC1 (stereo unspecified),Potency,[1],inactive
same,Potency,[2],inactive
O=C(Nc1ccccc1Br)N[C@@H]1CCN(c2ccc(C(F)(F)F)cn2)C1,Potency,[1],inactive
same,Potency,[2],inactive
CC(C)(C(=O)NCC(F)(F)C(F)(F)F)C(=O)N[C@@H]1C(=O)Nc2ccccc2-c2ccccc21,Potency,[1],inactive
same,Potency,[2],inactive
O=C1C(Cl)=C(NCCN2CCOCC2)C(=O)c2ncccc21,Potency,[1],2.94 µM (active)
same,Potency,[2],inactive
CC(=O)OC1C(C)OC(Oc2c(-c3ccc(O)cc3)oc3cc(O)cc(O)c3c2=O)C(O)C1OC(C)=O (stereo unspecified),Potency,[1],inactive
same,Potency,[2],inactive
O=C(N[C@@H](c1ccccc1)[C@@H]1CCCCN1)c1cccc(C(F)(F)F)c1Cl,Potency,[1],inactive
same,Potency,[2],inactive
C[C@H](NC(=O)c1sccc1OCc1ccc(Cl)cc1)c1ccccc1,Potency,[1],inactive
same,Potency,[2],inactive
Cc1ccc(/C=N/NC(=O)c2ccccc2Oc2ccccc2)o1,Potency,[1],inactive
same,Potency,[2],inactive
CCn1c(C(=O)N(C2CC2)C2CC2)cc2c3c(ncn3C)c(Nc3cc(C)n(C)n3)nc21,Potency,[1],inactive
same,Potency,[2],inactive
COCCOc1nc(-c2ccc(Cl)c(Cl)c2)n(-c2ccc(NC(=O)CCl)cc2)n1,Potency,[1],5.23 µM (active)
same,Potency,[2],inactive
CCCNC(=O)NS(=O)(=O)c1ccc(Cl)cc1,outcome,[3],inactive
same,outcome,[4],inactive
same,outcome,[5],inactive
same,Potency,[6],inactive
same,outcome,[7],inactive
same,outcome,[8],inactive
same,Potency,[2],inactive
O=C1C[C@@H](c2ccc(O)cc2)Oc2cc(O)cc(O)c21,Potency,[1],inactive
same,Potency,[2],inactive
CCN(CC)C(=O)c1ccc(O)c(OC)c1,outcome,[3],inactive
same,outcome,[4],inactive
same,outcome,[5],inactive
same,Potency,[6],inactive
same,outcome,[7],inactive
same,outcome,[8],inactive
same,Potency,[2],inactive
CC(C)OC(=O)C(C)(C)Oc1ccc(C(=O)c2ccc(Cl)cc2)cc1,outcome,[3],inactive
same,outcome,[4],inactive
same,outcome,[5],inactive
same,Potency,[6],inactive
NCCS,outcome,[3],inactive
same,outcome,[4],inactive
same,outcome,[5],inactive
same,Potency,[6],inactive
same,outcome,[7],inactive
same,outcome,[8],inactive
same,Potency,[2],inactive
COC1CCC(N(C(=O)C2CCC(C)CC2)c2cc(C3=CCCCC3)sc2C(=O)O)CC1 (stereo unspecified),Potency,[1],inactive
same,Potency,[2],inactive
CCOC(CN1C(=O)[C@](CC(=O)Nc2ccc(C)cc2)(NC(=O)Nc2ccc(C)cc2)c2ccccc21)OCC,Potency,[1],inactive
same,Potency,[2],inactive
O=C(Nc1cccc(Br)c1)c1cccc(S(=O)(=O)N2CCCCCC2)c1,Potency,[1],inactive
same,Potency,[2],inactive
COc1ccc(C2CC(c3ccccc3)=NN2c2ccc(S(N)(=O)=O)cc2)cc1 (stereo unspecified),Potency,[1],inactive
same,Potency,[2],inactive
O=C1NC(=O)C(c2ccccc2)(c2ccccc2)N1,outcome,[3],inactive
same,outcome,[4],inactive
same,outcome,[5],inactive
same,Potency,[6],inactive
same,outcome,[7],inactive
same,outcome,[8],inactive
same,Potency,[2],inactive
CC(C)C[C@H](CC(=O)O)C(=O)N[C@@H](Cc1c[nH]c2ccccc12)C(=O)N[C@@H](C)c1ccccc1,Potency,[1],inactive
same,Potency,[2],inactive
NC(N)=Nc1nc(CSCC/C(N)=N/S(N)(=O)=O)cs1,outcome,[3],inactive
same,outcome,[4],inactive
same,outcome,[5],inactive
same,Potency,[6],inactive
same,outcome,[7],inactive
same,outcome,[8],inactive
same,Potency,[2],inactive
COCCOC(=O)C1=C(C)NC2=C(C(=O)CC(c3ccccc3OC)C2)C1c1cccc(O)c1 (stereo unspecified),Potency,[1],inactive
same,Potency,[2],inactive
O=C(NC1CCOCC1)c1ccc(-c2cc(-c3cn[nH]c3-c3ccccn3)ccn2)cc1,Potency,[1],inactive
same,Potency,[2],inactive
